Compounds with a hit are over-represented: about 3.4% of the library has one in this group of screens.
SMARCA2 act: activators of SMARCA2 function. hit rate 1% among 370,000. MG213 cells, MMTV-luciferase reporter, dexamethasone, overnight. activation, % at 9.1 µM. AID 652017; in the data active = activation above about 7.8%;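 note: 0% = vehicle wells and 100% = reference activator wells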
GAA850 FXN act: increases GAA850 frataxin promoter reporter activity | AID 540364 | hit rate 0.56% among 360,000 | activation, % at 6 µM | HEK293 lucGAA850 FXN promoter luciferase reporter, 24 h; percent of 10 µM SAHA response;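 active = activation above the average of all compounds screened plus 3 SD, cutoff fixed separately per campaign, cut at about 7.5% in these data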;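 note: 0% = DMSO wells and 100% = 10 µM SAHA wells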
HSF1 inhib: HSF1 inhibition; NIH3T3-HGL HSE-luciferase, MG132-induced, luminescence 8 h; hits give low values; activity change, negative = inhibition, % at 7.5 µM (by protocol); hit rate 0.77% among 300,000;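 active = more than half of replicate wells show activity change below -50%, luminescence cut by over half; inconclusive = some wells, but at most half, below -50%; inactive = no replicate well below -50%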;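 note: luciferase reports HSF-1 transcriptional activity via heat shock element; 0% = median of DMSO wells and -100% = zero luminescence signal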
PG9 Ab binder: small molecules binding HIV-1 gp120 antibody PG9 | inhibition, % at 6.7 µM | TR-FRET gp120-PG9 antibody binding | hit rate 0.43% among 360,000; in the data active = inhibition above about 8.5%
AI-2 QS modul: modulators of Vibrio harveyi AI-2 quorum sensing system. Vibrio harveyi JMH597 AI-2 luminescence/OD600 ratio, 9 h; hits give low values; strain lacks LuxN and CqsS sensors; 0 = neutral-control median. activity change, % at 7.5 µM. hit rate 0.4% among 300,000; in the data active = activity change below about -75%, passing the limit was not always enough; inconclusive = no clear call, values can overlap the other calls;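 note: luminescence divided by OD600 gain over 9 h not by final OD600 alone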
HSP90 refold inh: HSP90 refolding inhibition in rabbit reticulocyte lysate. luciferase refolding luminescence, 3 h. inhibition, % at 5.6 µM. hit rate 0.91% among 290,000;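 active = inhibition above the screen-wide mean plus 3 SD, computed separately per campaign, cut at about 16% in these data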;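 note: 0% = DMSO wells and 100% = 60 µM geldanamycin wells; inhibitors lower the luminescence because luciferase stays unfolded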
JMH597 growth: retest: blocks Vibrio harveyi JMH597 growth; shares compounds with AI-2 QS modul; growth inhibition, % at 7.5 µM; hit rate 1% among 750; AID 2726; OD600 absorbance, 9 h; lacks LuxN and CqsS sensors;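 active = every replicate shows growth inhibition above 50%; inconclusive = at least half, but not all, replicates pass that cutoff; inactive = fewer than half of replicates pass it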
BB721 lum counter: retest counter-screen: luminescence loss in constitutive-on quorum sensing strain BB721; shares compounds with AI-2 QS modul; Vibrio harveyi BB721 luminescence, 9 h; inhibition, % at 7.5 µM; hit rate 95% among 750; AID 2727;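 active = inhibition above about 80% in every replicate, not just on average, limit read from the data; inconclusive = at least half of replicates past the limit, but not all; inactive = fewer than half of replicates past the limit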
BB721 growth: retest: inhibitors of Vibrio harveyi BB721 growth. shares compounds with AI-2 QS modul. OD600 absorbance, 9 h. growth inhibition, % at 7.5 µM. hit rate 3% among 750. AID 2728;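 active = every replicate shows growth inhibition above 50%; inconclusive = at least half but not all replicates above 50% inhibition; inactive = under half of replicates above 50% inhibition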
AI-2 QS JMH597: Vibrio harveyi AI-2 signaling luminescence modulation – JMH597 strain, confirmation; shares compounds with AI-2 QS modul; Vibrio harveyi JMH597 AI-2 quorum sensing luminescence, 9 h; luxN and CqsS knockout, AI-2 only; inhibition, % at 7.5 µM; hit rate 97% among 750; AID 2736;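 active = every replicate shows more than 75% inhibition of signal versus neutral control wells; inconclusive = half to three quarters of replicates exceed 75% inhibition; inactive = fewer than half of replicates exceed 75% inhibition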
Numbers without * were called inactive; ? = inconclusive; / = no result shown.

SMILES | SMARCA2 act | GAA850 FXN act | HSF1 inhib | PG9 Ab binder | AI-2 QS modul | HSP90 refold inh | JMH597 growth | BB721 lum counter | BB721 growth | AI-2 QS JMH597
Cc1ccc(NC(=O)c2cnccn2)nc1 | 4 | 5 | 6 | -1 | 17 | -7 | / | / | / | /
N/C(=N\OC(=O)COc1ccccc1)c1cccnc1 | 1 | 4 | 10 | -1 | -88* | / | 25 | 95* | 19 | 97*
CC(C)NC(=O)N(C)C[C@H]1OCc2cn(nn2)CCCC(=O)N([C@H](C)CO)C[C@@H]1C | -4 | / | / | 0 | / | / | / | / | / | /
Cc1cc2ccccc2n1CCNC(=O)C1CCCC1 | 0 | 1 | -2 | -1 | -2 | 1 | / | / | / | /
O=S(=O)(c1cccs1)N1CCCc2nc(-c3ccc(F)cc3)ccc21 | -8 | / | / | 1 | / | / | / | / | / | /
CCc1nnc(NC(=O)CSc2ccc(-c3ccc(F)cc3)nn2)s1 | / | / | -9 | / | -93* | 5 | -23 | 90* | -10 | 93*
Cc1nn(CC(=O)Nc2ccc(S(N)(=O)=O)cc2)c(=O)c2ccccc12 | -1 | 0 | -2 | -2 | -84* | 0 | -11 | 98* | -14 | 99*
CC1CCN(C(=O)CSc2ccc(-c3ccc4c(c3)OCCO4)nn2)CC1 | 3 | 1 | -3 | -1 | 54 | -2 | / | / | / | /
O=C1NCCCC1C(=O)N/N=C/c1cccc(Cl)c1 (stereo not drawn) | -1 | 1 | -5 | 0 | -79* | 2 | -13 | 89* | 2 | 93*
O=C(CSc1n[nH]c(=O)n1C1CC1)Nc1ccc(Cl)c(Cl)c1 | 1 | 2 | 10 | 0 | -83* | 0 | -16 | 88* | -7 | 91*
C[C@@H]1CCN(C2CC2)S(=O)(=O)c2ccc(N3CCC[C@H]3C)cc2O1 | -3 | / | / | / | / | / | / | / | / | /
COC(=O)C1=C(C)N(C)C(=NCc2ccccc2C(F)(F)F)NC1c1ccc(F)cc1 (stereo not drawn) | -4 | / | / | 1 | / | / | / | / | / | /
COc1ccc(/C=N/NC(=O)Cn2cnc3ccccc3c2=O)cc1OC | -1 | 1 | -9 | -1 | -91* | -5 | -6 | 97* | -12 | 98*
COc1ccc(CNC(=O)Nc2cc(C)cc(C)c2)cc1 | 1 | 2 | 9 | -3 | ? | 4 | 7 | 96* | -6 | 97*
O=C(COc1cccc(C(F)(F)F)c1)Nc1ccc(S(=O)(=O)N2CCCC2)cc1 | -1 | -1 | 0 | -2 | -93* | -2 | 35 | 98* | 21 | ?
O=C(/C=C/c1ccccc1Cl)NCc1ccco1 | 3 | 5 | 9 | -1 | -83* | -1 | 5 | 93* | 18 | 94*
CCC(=O)Nc1ccccc1C(=O)OCC(=O)c1ccc2ccccc2c1 | -3 | 1 | 5 | -2 | 39 | 5 | / | / | / | /
COc1ccc2[nH]cc(CCNC(=O)c3ccco3)c2c1 | -4 | -2 | / | -4 | / | / | / | / | / | /
Cc1ccc(/C=N/Nc2ccc(C(=O)O)cc2)o1 | 5 | 4 | -3 | -10 | -91* | 12 | 4 | 97* | 22 | 98*
Cc1ccc(SCc2nc(-c3cccnc3)no2)cc1 | 4 | 0 | 10 | 0 | ? | 3 | 23 | 96* | 10 | 97*
COc1cc(/C=N\NC(=O)Cn2nnc3ccccc32)cc(OC)c1OC | 0 | -1 | 4 | -4 | -87* | 0 | -3 | 93* | -34 | 96*
O=C(COc1ccc2c(c1)CCC2)Nc1ccccn1 | -1 | 4 | -4 | -1 | 41 | / | / | / | / | /
CC(C)COc1ccc(/C(=N/O)c2ccccc2)cc1 | 0 | 6 | 11 | -1 | -85* | 1 | 20 | 94* | 27 | 95*
C[C@@H]1ON(C)[C@H]2C[C@H]3c4[nH]c5cccc(-c6ccccc6F)c5c4CCN3C(=O)[C@@H]12 | 0 | / | / | 1 | / | / | / | / | / | /
Cc1cc(C(=O)OCC(=O)Nc2ccc(S(=O)(=O)N3CCOCC3)cc2)c(C)o1 | 0 | -1 | -2 | -2 | -91* | 0 | -5 | 98* | 24 | 98*
SMILES | SMARCA2 act | GAA850 FXN act | HSF1 inhib | PG9 Ab binder | AI-2 QS modul | HSP90 refold inh | JMH597 growth | BB721 lum counter | BB721 growth | AI-2 QS JMH597
Cn1cnc(S(=O)(=O)Nc2ccc(OC(F)(F)F)cc2)c1 | -3 | 3 | -1 | -1 | ? | 2 | 1 | -34 | -27 | 88*
O=C(CN1C(=O)NC2(CCOc3ccccc32)C1=O)Nc1ccc(F)c(F)c1F (stereo not drawn) | -6 | -1 | 7 | -1 | -79* | 1 | -6 | 87* | -8 | 91*
N#CCCCc1cn(-c2cccc(-c3noc4c3C(=O)N(CC(=O)N3CCOCC3)CC4)c2)nn1 | 0 | / | / | / | / | / | / | / | / | /
O=C(Nc1cccnc1)c1cc(-c2ccc(Cl)c(Cl)c2)on1 | 1 | -1 | 11 | -1 | 8 | -3 | / | / | / | /
CC(Nc1ccc(Cl)cc1)c1cc(Cl)ccc1O (stereo not drawn) | 1 | 0 | 9 | -2 | -13 | 1 | / | / | / | /
O=C(NCc1ccc(F)cc1)Nc1cccc(Cl)c1 | 4 | 4 | 20 | -1 | -94* | 2 | 17 | 98* | 24 | 99*
CC(=O)Nc1nc2ncccn2c1-c1ccc(C)cc1 | 4 | / | / | / | / | / | / | / | / | /
Cc1c(Br)c(C(=O)NNC(=O)c2ccc(C(C)(C)C)cc2)nn1C | -1 | 3 | 14 | -1 | -88* | -1 | 12 | 96* | 23 | 97*
CCCn1c(/C=N/Nc2nc3ccccc3[nH]2)nc2ccccc21 | 4 | 5 | / | 1 | / | -5 | / | / | / | /
COc1ccc(CNc2ccc(Br)cc2)cc1 | 2 | 3 | 16 | 1 | -2 | -8 | / | / | / | /
Clc1ccc(CON/C=N/c2ncnc3sccc23)cc1 | -4 | -2 | -10 | 1 | -93* | 17* | 17 | 98* | 10 | 99*
COc1ccc(CNc2ccc(C(=O)O)cc2)cc1 | 0 | 2 | -2 | 0 | -95* | -2 | 18 | 99* | -3 | 99*
Cc1cccc2nc(CSc3nc4ccccc4[nH]3)cn12 | 1 | 3 | 0 | -2 | ? | -6 | -14 | 96* | -42 | 97*
COc1cccc(CN(C)C(=O)[C@@H](Cc2ccccc2)NC(=O)[C@H]2O[C@@H](n3ccc(=O)[nH]c3=O)[C@H](O)[C@@H]2O)c1 | -1 | / | / | -1 | / | / | / | / | / | /
c1ccc(-c2ccc(-c3cnc4n3CCCCC4)cc2)cc1 | 5 | 3 | 19 | -2 | -86* | 1 | -5 | 84* | -22 | 90*
COCc1[nH]nc2c1C(c1ccc(C)cc1)NC2=O (stereo not drawn) | -5 | / | / | 4 | / | / | / | / | / | /
Cc1cccc(NC(=O)CSc2nnc(-c3n[nH]c4ccccc34)o2)c1 | 1 | 0 | 2 | -2 | 25 | -3 | / | / | / | /

Compound activity from PubChem.
